Among the data in PubChem BioAssay AID1918990 (ICCB-Longwood Screening Facility, Harvard Medical School, 2023) are z-score values, retold here.

Hit rate of the full screen: of about 29,000 compounds, about 85 (0.3%) were called active.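 The calls were made as follows: active = replicate mean overnight rise in green fluorescent reporter signal, 3 or more SD over negative controls; inactive = the rest.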 This excerpt belongs to a sample that is enriched for actives. Square brackets hold non-standard residues; d marks the D form. Side chains are listed from the residue outwards. Peptide text beside a SMILES is read from it. * marks the point of attachment. X1 = CCC(C)C(N)C1=NC(C(=O)*)CS1; Orn = NCCC[CH](N)C(=O)O

The assay in a line: fixK promoter GFP reporter activation – B. multivorans, primary screen (AID 1918990). The conditions noted are these: 18 h, active compounds read high.
On to `CC(C)c1nnsc1C(=O)Nc1ccc(CC(=O)NC2CC2)cc1`, for which the z-score is -0.11 (inactive).

Consider `Cc1[nH]c(=O)[nH]c(=O)c1CC(=O)NCc1ccc(-c2ncon2)cc1`, for which the z-score is -1.58 (inactive).

For `O=C(c1n[nH]c2ccccc12)N1CCc2nc(-c3cccc(F)c3)[nH]c2C1`, the z-score is -1.33 (inactive).

Turning to `COc1cccc(OCCn2c(-c3ccc(Br)cc3)nc3ccccc3c2=O)c1`, the z-score is -1.26 (inactive).

Consider `CN(CC(=O)Nc1cccc(C(F)(F)F)c1)S(=O)(=O)c1cccs1`, for which the z-score was -1.64 (inactive).

As to `COC(=O)c1c(NC(=O)c2cc(=O)c3c(C)cc(C)cc3o2)sc2c1CCCC2`, the z-score was -1.12 (inactive).

Consider `CCOC(=O)c1ccc(-c2ccc(/C=C(\C#N)C(=O)Nc3ccc(OCC)cc3)o2)cc1`, for which the z-score is 0.84 (inactive).

`CCc1ccc(NC(=O)CN2C(=O)C(c3ccccc3)=NC23CCCCCC3)cc1`: the z-score is -1.83 (inactive).

Turning to `COc1ccccc1CNC(=O)CCCn1c(=O)c2ccccc2n(CC(=O)Nc2ccc(C)cc2Cl)c1=O`, the z-score was -1.06 (inactive).

In the case of `Cn1nnnc1SCCNCc1ccc(Cl)c(Cl)c1`, the z-score is -2.02 (inactive).

In the case of `COc1ccc(OC)c(-c2nc(CN3CCNC(=O)CC3)c(C)o2)c1`, the z-score is -1.03 (inactive).

With `Cc1nc(C2CCN(S(=O)(=O)CCC3CCS(=O)(=O)C3)CC2)no1` (stereo not drawn), the z-score was 0.66 (inactive).

Turning to `COc1ccc(Cl)cc1NC(=O)NCC1CCN(Cc2ccccc2F)CC1`, the z-score was -7.23 (inactive).

`Cc1c[nH]c(CNC(=O)COCc2nc3ccc(F)cc3[nH]2)c(C)c1=O`: the z-score is -1.57 (inactive).

For the compound `Cc1cc(C)cc(NS(=O)(=O)c2ccc3[nH]cc(C(=O)N4CCCCC4)c(=O)c3c2)c1`, the z-score was -1.09 (inactive).

In the case of `Cc1ccc(C)c(Nc2nnc(-c3ccc(C)c(S(=O)(=O)N4CCCCC4)c3)c3ccccc23)c1`, the z-score is -0.47 (inactive).

With `Cc1cc(C)nc(CCNC(=O)N(Cc2ccncc2)CC2CCC(=O)N2)n1` (stereo not drawn), the z-score is 0.83 (inactive).

Take `Cc1ccc(NC(=O)NC(C)c2c(-n3cccc3)sc(C)c2C)c(C)c1` (stereo not drawn): the z-score is -1.6 (inactive).

Consider `CC(C)S(=O)(=O)c1oc(-c2ccc(F)cc2)nc1S(=O)(=O)c1ccc(F)cc1`, for which the z-score is -3.54 (inactive).

For `CCOc1ccc(N2CC(c3nc4ccccc4n3CCOc3ccc(OC)cc3)CC2=O)cc1` (stereo not drawn), the z-score was -4.05 (inactive).

On to `Cc1cc(OCC(=O)Nc2ncn[nH]2)c(C)c(C)c1Br`, for which the z-score was 0.56 (inactive).

`Cn1c(C2CCN(C(=O)CSc3nnc(N)s3)CC2)nc2ccccc21`: the z-score is 0.47 (inactive).

With `CCOc1ccc2nc(N3CCC(C(=O)Nc4cc(C)ccc4C)CC3)sc2c1`, the z-score is -0.96 (inactive).

Regarding `CC(Sc1oc(-c2ccco2)nc1S(=O)(=O)c1ccc(Br)cc1)c1ccccc1` (stereo not drawn), the z-score is -1.12 (inactive).

With `CCOC(=O)C1CCCN(C(=O)Cn2ncc3c(C)n(Cc4ccc(F)cc4)c(C)c3c2=O)C1` (stereo not drawn), the z-score was 0.33 (inactive).

Turning to `CC(C)CC(=O)C1CCCN(C(=O)c2ccc(N3CCC(O)CC3)nc2)C1` (stereo not drawn), the z-score was 0.49 (inactive).

For the compound `CCOC(=O)c1ccc(N2C(=O)c3n[nH]c(C)c3C2c2ccc(O)c(OC)c2)cc1` (stereo not drawn), the z-score is -1.68 (inactive).

Consider `CCc1ccccc1N1CC(c2nc3ccccc3n2CCCCOc2ccccc2)CC1=O` (stereo not drawn), for which the z-score was 5.94 (active).

Take `CCOC(=O)c1ccc(NC(=O)CC2C(=O)N(c3cccc(OC)c3)C(=O)N2C2CCCCC2)cc1` (stereo not drawn): the z-score is -0.28 (inactive).

Regarding `Cc1ccc(-c2nc(S(=O)(=O)c3ccc(C)cc3)c(N3CCCCCC3)o2)cc1`, the z-score is -0.18 (inactive).

In the case of `Cc1ccc(NC(=O)C(Cc2ccccc2)NS(=O)(=O)c2ccc3c(c2)oc(=O)n3C)cc1C` (stereo not drawn), the z-score is 0.54 (inactive).

Consider `Nc1ccnc(N2CCCC(c3[nH]ncc3-c3ccc(F)cc3)C2)n1` (stereo not drawn), for which the z-score was -0.16 (inactive).

For `CN(Cc1cnn(-c2ccc(F)cc2)c1)C(=O)C(C)(C)N1CCOCC1`, the z-score was -1.96 (inactive).

On to `Cn1c(=O)c2sccc2n2c(CCC(=O)NCc3ccccc3Cl)nnc12`, for which the z-score is -0.54 (inactive).

On to `CN(C)C(=O)N1CCC(C(=O)NC2COCC2Cc2ccncc2)CC1` (stereo not drawn), for which the z-score is -2.62 (inactive).

As to `COc1ncccc1NC(=O)NCc1nncn1C1CCCCC1`, the z-score was 0.26 (inactive).

Consider `COc1ccc(N(C)C(=O)C2CCN(S(=O)(=O)c3cc(Br)cc4c3N(C(C)=O)CC4)CC2)cc1`, for which the z-score is -1.87 (inactive).

As to `CCC(=O)N1CCc2cc(Br)cc(S(=O)(=O)CCC(=O)N3CCN(c4ccc(F)cc4)CC3)c21`, the z-score was 3.68 (active).

As to `CCc1ccc(CN(Cc2ccco2)C(=O)c2ccccc2Cl)cc1`, the z-score is 1.11 (inactive).

For the compound `Cc1ccc(C(=O)Nc2ccccc2F)cc1S(=O)(=O)N1CCOCC1`, the z-score is -1.43 (inactive).

With `CCc1ccccc1NS(=O)(=O)c1ccc2nc(-c3ccccc3)[nH]c2c1`, the z-score is -1.16 (inactive).

Turning to `Cc1c(NC(=O)c2cc(=O)c3ccccc3o2)c(=O)n(-c2ccccc2)n1C`, the z-score is -0.69 (inactive).

Turning to `COC(=O)c1ccc(N2CCN(C(=O)c3csc(C)n3)CC2)cc1`, the z-score was -0.55 (inactive).

On to `Cc1cccc2nc(-c3ccc(Cl)s3)c(Nc3ccc4c(c3)OCCO4)n12`, for which the z-score was 0.38 (inactive).

`CS(=O)(=O)N1CCCn2nc(CNC(=O)CC3CCCC3)cc2C1`: the z-score is -0.69 (inactive).

In the case of `Cn1ccnc1C(O)c1cc2n(n1)CCN(Cc1cccc(Cl)c1)C2` (stereo not drawn), the z-score is 0.34 (inactive).

Regarding `CCOc1ccc(-c2n[nH]c3c2C(c2ccccc2OC)N(c2ccc(Br)cc2)C3=O)cc1` (stereo not drawn), the z-score was -0.62 (inactive).

As to `COc1cccc2c1C1(CCN(C(=O)c3ccccn3)CC1)OCC2`, the z-score was 0.69 (inactive).

For `CCOC(=O)c1c(NC(=O)/C(C#N)=C/c2ccccc2)sc2c1CCC2`, the z-score was -0.67 (inactive).

As for `Cc1nc(SCCOc2ccc(Cl)cc2)[nH]c(=O)c1Cc1ccccc1`, the z-score is -1.27 (inactive).

Regarding `O=C(c1ccnc(CC2COc3ccccc3C2)c1)N1CCOCC1` (stereo not drawn), the z-score was 1.09 (inactive).

For `CC1CCCCN1Cc1c(O)ccc2c(=O)c(-c3cccc(Cl)c3)c(C(F)(F)F)oc12` (stereo not drawn), the z-score is -3.67 (inactive).

On to `CCC(C)C(N)C1=NC(C(=O)NC(CC(C)C)C(=O)NC(CCC(=O)O)C(=O)NC(C(=O)NCCCCC2NC(=O)C(CC(N)=O)NC(=O)C(CC(=O)O)NC(=O)C(Cc3cnc[nH]3)NC(=O)C(Cc3ccccc3)NC(=O)C(C(C)CC)NC(=O)C(CCCN)NC2=O)C(C)CC)CS1` (stereo not drawn) (cyclo(DNK([Ile-Glu-Leu-X1])[Orn]IFH); configuration not given here), for which the z-score was -0.77 (inactive).

On to `CCOC(=O)c1cnc2c(C)cc(C)cc2c1Nc1ccc(N2CCOCC2)cc1`, for which the z-score was -0.2 (inactive).

Take `CC(C)Cn1c(=O)c2ccccc2n2c(CCC(=O)N3CCN(c4cccc(Cl)c4)CC3)nnc12`: the z-score is -1.08 (inactive).

For `Cc1nc2c(-c3ccccc3)c(C)nn2c(C)c1CCC(=O)NCCc1ccccc1`, the z-score was -0.95 (inactive).

With `CCCNC(=O)CCn1nc(-c2ccccc2)c2ccccc2c1=O`, the z-score is -2.63 (inactive).

`O=C(c1ccc2c(c1)N(Cc1ccc(Cl)cc1)C(=O)c1ccccc1S2(=O)=O)N1CCCCC1`: the z-score is 0.84 (inactive).

For the compound `COc1cccc(NC(=O)C2CCN(c3cc(C)nc4c(-c5ccc(Cl)cc5)c(C)nn34)CC2)c1`, the z-score is -0.45 (inactive).

`COc1ccc(-c2nc3ccccc3o2)cc1NC(=O)c1cc([N+](=O)[O-])ccc1N1CCOCC1`: the z-score is -1.81 (inactive).

Turning to `Cc1ccc(N2CC(C(=O)Nc3ccc(N(C)C)cc3)CC2=O)cc1Cl` (stereo not drawn), the z-score was 0.09 (inactive).

On to `CCn1c(=O)c(=O)n(CC)c2cc(N3CCCCC3)c(NC(=O)c3cccc(F)c3)cc21`, for which the z-score is 0.36 (inactive).

`CN(Cc1ccccc1)C(=O)c1cc2c(=O)n(C)c3ccccc3c2s1`: the z-score was 0.14 (inactive).

As for `Cc1ccc2nc(-c3ccc(O)cc3)c(Nc3ccc4c(c3)OCO4)n2c1`, the z-score is 0.53 (inactive).

In the case of `CCOc1ccc(NC(=O)c2cnn(-c3ccccc3)c2-n2cccc2)cc1`, the z-score was 0.15 (inactive).

Turning to `COc1ccc(-c2noc(CSc3nc(C)cc(=O)[nH]3)n2)cc1OC`, the z-score is -1.97 (inactive).

Turning to `COc1ccc(NC(=O)CSc2nc3ncccc3[nH]2)c(OC)c1`, the z-score is 1.38 (inactive).

Consider `COc1ccc(CNC(=O)Cc2coc3ccc(C(C)C)cc23)cc1`, for which the z-score was -1.14 (inactive).

`CCCOc1ccc(CNC(=O)C2CCN(c3nn4c(=O)cc(C)nc4s3)CC2)cc1`: the z-score was 0.43 (inactive).

On to `CCC1CCCCN1S(=O)(=O)c1ccc(NC(=O)c2cc(=O)c3ccccc3o2)cc1` (stereo not drawn), for which the z-score is -1.59 (inactive).

Turning to `Cc1ccc(C(=O)NCCc2nc(N)cc(=O)[nH]2)n1C(F)F`, the z-score is -0.52 (inactive).

Consider `CCOc1ccc(S(=O)(=O)N(CC(=O)NCCSCc2ccc(C)cc2)c2ccccc2)cc1`, for which the z-score was -1.04 (inactive).

In the case of `CCN1CCc2nc3sc(C(=O)Nc4ccccc4OC(F)(F)F)c(N)c3cc2C1`, the z-score was -0.04 (inactive).

Regarding `CC(=O)c1c(C)n(S(=O)(=O)c2ccc(Cl)cc2)c2ccc(NS(=O)(=O)c3ccc(Cl)cc3)cc12`, the z-score was -0.71 (inactive).

With `COc1cc(OC)c(NC(=O)c2c3c(nn2C)-c2ccccc2SC3)cc1Cl`, the z-score was 1.42 (inactive).

As to `O=C1CCC2(CCCN(C(=O)c3n[nH]c4c3CCCC4)C2)CN1CC1CC1` (stereo not drawn), the z-score is -0.52 (inactive).

On to `COCCN(CC=Cc1ccccc1)Cc1ccc2nonc2c1`, for which the z-score is 0.18 (inactive).

On to `CCOc1ccccc1C(=O)NC1(C(F)(F)F)NC(=O)N(CCc2ccc(OC)c(OC)c2)C1=O` (stereo not drawn), for which the z-score was -3.27 (inactive).

Regarding `COc1cc2c(=O)c(S(=O)(=O)c3ccc(C(C)C)cc3)cn(Cc3ccccc3C)c2cc1OC`, the z-score is 0.3 (inactive).

With `COc1ccc(C2=NC(c3ccncc3)=Nc3ccc(Br)cc3N2)cc1`, the z-score is -0.81 (inactive).

Take `Cn1c(=O)c2c(nc(SCC(=O)Nc3ccc(F)cc3)n2Cc2ccccc2)n(C)c1=O`: the z-score was -1.14 (inactive).

Regarding `CCN(C(=O)Cn1cnc2sc(C)c(S(=O)(=O)N3CCN(c4ncccn4)CC3)c2c1=O)c1ccccc1F`, the z-score was -2.69 (inactive).

Turning to `CC(NC(=O)N1CCCN(C(=O)C(F)(F)F)CC1)c1ccc(Cl)cc1` (stereo not drawn), the z-score is 0.97 (inactive).
